High-throughput results from PubChem.
Hits are enriched below; roughly 2% of the tested compounds scored in any of these assays.
PrPC TRFRET: inhibitors of human cell surface prion protein PrPC, primary screen, cell-based, TR-FRET. TR-FRET read-out. 370,000 compounds, 0.43% hits. Major prion protein (Homo sapiens), P04156. inhibition, % at 13.8 µM; in the data active = inhibition above about 24%; note: 0% = median of the test wells and 100% = reference compound wells
PrP 5UTR inh: inhibition of PrP 5' UTR reporter expression. 340,000 compounds, 0.35% hits. inhibition, % (no concentration beside the values). cell-based PrP 5' UTR mRNA reporter, plate reader; in the data active = inhibition above about 52%; note: 0 = median of the neutral control wells
CCHF vOTU inh: CCHFV vOTU protease inhibitors, primary screen, biochemical, Pep-AMC substrate, fluorescence | Crimean-Congo hemorrhagic fever virus L polyprotein viral ovarian tumor (vOTU) protease … | 370,000 compounds, 0.55% hits | inhibition, % at 11.5 µM; in the data active = inhibition above about 30%; note: 0% = vehicle wells with enzyme and 100% = no enzyme wells
PfHsp40 rescue: rescue of yeast from PfHsp40 toxicity, primary screen, S. cerevisiae, ATP luminescence; S. cerevisiae expressing PfHsp40, growth rescue; growth rescue, % at 12.5 µM; 340,000 compounds, 0.68% hits; in the data active = growth rescue above about 28%, passing the limit was not always enough;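 note: yeast W303a lacking pdr1 and pdr3 grown in galactose medium; growth measured after three days at 30 °C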
BJeLR lethal: MLPCN primary cell-based screen for lethality selective to Ras in HRASV12 cells | BJeLR (HRASV12) viability, CellTiter-Glo ATP luminescence, 48 h | inhibition, % (no concentration beside the values) | 300,000 compounds, 0.17% hits | AID 1554, 2009; in the data active = inhibition above about 50%
Y pestis TopoI: Yersinia pestis topoisomerase I inhibitors, primary screen, biochemical, cleavage product accumulation, plate reader, single point. DNA topoisomerase I (Yersinia pestis CO92). Y. pestis Topo-I cleavage product accumulation. activity, % at 10 µM. 360,000 compounds, 0.064% hits. AID 504884, 2011; in the data active = activity above about 50%, passing the limit was not always enough
* marks the source's active call; other numbers are inactive results; x = no result given.

SMILES | PrPC TRFRET | PrP 5UTR inh | CCHF vOTU inh | PfHsp40 rescue | BJeLR lethal | Y pestis TopoI
COc1ccc(CC(=O)N(Cc2ccccc2)c2ccccc2C(=O)Nc2cc(OC)ccc2OC)cc1 | 13 | x | 18 | x | x | x
Cc1ccc(CN(C)C(=O)c2cccc(S(=O)(=O)N3CCN(Cc4ccccc4)CC3)c2)o1 | 8 | -24 | 10 | 0 | 6 | 22
O=C1[C@@H]2[C@H](C(=O)N1O)[C@H]1C=C[C@@H]2C1 | -3 | 4 | 7 | 34* | -4 | 2
C[C@]12CC[C@@H]3c4ccc(O)cc4CC[C@H]3[C@@H]1CC[C@@H]2O | -7 | -4 | 0 | -1 | 5 | 0
Cc1nc(SCC(N)=O)[nH]c(=O)c1C | -3 | x | x | x | x | x
CC(C)CC(=O)/C(=C\c1ccc(Cl)cc1Cl)n1cncn1 | x | -18 | x | 125* | 16 | -2
COC(=O)[C@H](CC(C)C)N(CCCc1cn(CC2CCCCC2)nn1)S(=O)(=O)c1ccc(F)cc1Br | 12 | x | 20 | x | x | x
CC(C)N(Cc1ccccc1)C(=O)CN1c2cccc3cccc(c23)S1(=O)=O | -7 | -3 | 0 | 70* | x | -3
COc1cc(C2c3cc4c(cc3CC3COC(=O)C32)OCO4)cc(OC)c1OC (stereo not drawn) | 12 | 55 | -1 | 1 | x | 7
CCOC(=O)C1=CN(Cc2cccc(Br)c2)S(=O)(=O)N(C)C1C (stereo not drawn) | -1 | 47 | 3 | 40* | x | 41
O=C1N2Cc3ccccc3C2CS(=O)(=O)N1C1CCCC1 (stereo not drawn) | -8 | x | 10 | x | x | x
N#Cc1ccc(-c2c(-c3ccccc3)ncc3cc(F)ccc23)cc1 | 6 | -38 | -2 | 124* | x | 8
O=C(NC1CCCCN(Cc2cccc(Cl)c2)C1=O)c1cccc([N+](=O)[O-])c1 (stereo not drawn) | 0 | x | -7 | x | x | x
Cc1ccc(NC(=S)N/N=C/c2c(Cl)cccc2Cl)c(C)c1 | 17 | 39 | 4 | 1 | 53* | 8
c1ccc(-c2nnc(-c3ccccn3)c(-c3ccccn3)n2)nc1 | -16 | x | -11 | x | -3 | -6
O=C(NNC(=O)c1cc2ccccc2cc1O)NC1CCCCC1 | 3 | -17 | 6 | 60* | 3 | -10
CN(c1ccccc1)c1nc(N)c([N+](=O)[O-])c(N2CCCCC2)n1 | -1 | -30 | 1 | 1 | -6 | 12
CN1C(=O)C[C@@](C#N)(C(=O)NCCc2ccccc2)[C@H]1c1ccccc1 | 1 | x | -4 | x | x | x
CN(C)n1cccc1/C=C(\C#N)S(=O)(=O)c1cccc(Cl)c1 | 7 | -11 | -6 | 32* | -1 | 2
Cc1c2cc(O)c(=O)cc-2oc2cc(O)c(O)cc12 | 60* | 1 | 8 | 0 | 19 | -17
COC(=O)COc1ccc(-c2ccccc2)cc1C=O | 8 | -25 | -11 | 64* | -4 | 11
Cc1onc(-c2ccc(Cl)cc2)c1-c1ccn(S(=O)(=O)c2cccc(Cl)c2)n1 | 3 | x | 27 | x | x | x
O=C(c1cccs1)c1coc2ccc(O)cc12 | 5 | -101 | -17 | 48* | -3 | -4
O=C(O)COc1ccccc1C(Nc1cccnc1)c1cc(Cl)c2cccnc2c1O (stereo not drawn) | x | -16 | x | 106* | 7 | 1
O=Cc1[nH]c2ccccc2c1N(C(=O)CCl)c1ccc([N+](=O)[O-])cc1 | -16 | -22 | 10 | 7 | 111* | -7
SMILES | PrPC TRFRET | PrP 5UTR inh | CCHF vOTU inh | PfHsp40 rescue | BJeLR lethal | Y pestis TopoI
CC(C)(N[C@@H](Cc1ccccc1)C(=O)NCC(c1ccccc1)c1ccccc1)C(=O)NC1CCCCC1 | -4 | x | x | x | x | x
CCCCN(C)C(=O)CSc1nnc(-c2cccnc2)n1C1CCCCC1 | 4 | x | -5 | x | x | x
CC(C)NC(=O)C1CCN(c2cncnc2)CC1 | 9 | x | 13 | x | x | x
C[C@H]1COc2cc(N3CCOCC3)ccc2S(=O)(=O)N1 | -1 | x | -5 | x | x | x
CCOC(=O)Nc1ccc2nc3n(c(=O)c2c1)CCCCC3 | 7 | -35 | -5 | 1 | x | -1
CCc1ccc(C(C)NC(=S)NC2CCCCC2)cc1 (stereo not drawn) | x | -14 | x | 83* | 7 | 9
